In PMC11006913:

These sequences were tested against PITX2 (Homo sapiens, UniProt Q99697 72-157) (assay: PBM; 200 nM protein, PBS). Settings: dsDNA, one strand shown.

Point of comparison: GGCTTAAA, binding signal 12.3 upbm affinity estimate (log intensity, higher = more binding, comparable within an allelic series). Against it:
- ATAGGCTC — lower, 9.54 upbm affinity estimate (log intensity, higher = more binding, comparable within an allelic series)
- AGGATTTA — higher, 12.4 upbm affinity estimate (log intensity, higher = more binding, comparable within an allelic series)
- CAGTTCCG — lower, 8.03 upbm affinity estimate (log intensity, higher = more binding, comparable within an allelic series)
- GGATTTAC — the same, 12.3 upbm affinity estimate (log intensity, higher = more binding, comparable within an allelic series)
- GGATTTAA — higher, 12.5 upbm affinity estimate (log intensity, higher = more binding, comparable within an allelic series)
- CTCCCCGA — lower, 8.1 upbm affinity estimate (log intensity, higher = more binding, comparable within an allelic series)
- AAGCCCTA — lower, 10.4 upbm affinity estimate (log intensity, higher = more binding, comparable within an allelic series)
- ATATAAAG — lower, 9.37 upbm affinity estimate (log intensity, higher = more binding, comparable within an allelic series)
- ACTCGACC — lower, 7.76 upbm affinity estimate (log intensity, higher = more binding, comparable within an allelic series)
- CAACCATC — lower, 8.24 upbm affinity estimate (log intensity, higher = more binding, comparable within an allelic series)
- ACCATCGT — lower, 7.89 upbm affinity estimate (log intensity, higher = more binding, comparable within an allelic series)
- CAGACACG — lower, 7.83 upbm affinity estimate (log intensity, higher = more binding, comparable within an allelic series)
- CTGTCGAC — lower, 7.99 upbm affinity estimate (log intensity, higher = more binding, comparable within an allelic series)
- ACACCAGC — lower, 8.12 upbm affinity estimate (log intensity, higher = more binding, comparable within an allelic series)
- AATCCAAT — lower, 10.9 upbm affinity estimate (log intensity, higher = more binding, comparable within an allelic series)
- AGGGATAG — lower, 9.94 upbm affinity estimate (log intensity, higher = more binding, comparable within an allelic series)
- CAACGGGC — lower, 7.95 upbm affinity estimate (log intensity, higher = more binding, comparable within an allelic series)
- TCTTGGCA — lower, 7.96 upbm affinity estimate (log intensity, higher = more binding, comparable within an allelic series)
- GCGTACCC — lower, 8.02 upbm affinity estimate (log intensity, higher = more binding, comparable within an allelic series)
- TGGTCGAA — lower, 7.84 upbm affinity estimate (log intensity, higher = more binding, comparable within an allelic series)
- AGATCAAC — lower, 10.1 upbm affinity estimate (log intensity, higher = more binding, comparable within an allelic series)
- ACGCCGAG — lower, 8 upbm affinity estimate (log intensity, higher = more binding, comparable within an allelic series)
- GAGATCAC — lower, 9.79 upbm affinity estimate (log intensity, higher = more binding, comparable within an allelic series)
- GCCGGATA — lower, 9.58 upbm affinity estimate (log intensity, higher = more binding, comparable within an allelic series)
- GCACGCCA — lower, 7.9 upbm affinity estimate (log intensity, higher = more binding, comparable within an allelic series)
- ACTAAGCC — higher, 12.4 upbm affinity estimate (log intensity, higher = more binding, comparable within an allelic series)
- GACGCGAC — lower, 7.93 upbm affinity estimate (log intensity, higher = more binding, comparable within an allelic series)
- CTGGCCGC — lower, 8.13 upbm affinity estimate (log intensity, higher = more binding, comparable within an allelic series)
- ATACCTTA — lower, 9.97 upbm affinity estimate (log intensity, higher = more binding, comparable within an allelic series)
- CGTTGTCA — lower, 8.02 upbm affinity estimate (log intensity, higher = more binding, comparable within an allelic series)
- GCCTCACC — lower, 8.04 upbm affinity estimate (log intensity, higher = more binding, comparable within an allelic series)
- GACGGTGA — lower, 8.15 upbm affinity estimate (log intensity, higher = more binding, comparable within an allelic series)
- GTCCACTA — lower, 7.94 upbm affinity estimate (log intensity, higher = more binding, comparable within an allelic series)
- AGGCGTCC — lower, 7.84 upbm affinity estimate (log intensity, higher = more binding, comparable within an allelic series)
- GGTCTTTA — lower, 9.73 upbm affinity estimate (log intensity, higher = more binding, comparable within an allelic series)
- AGATTTAT — lower, 11 upbm affinity estimate (log intensity, higher = more binding, comparable within an allelic series)
- ACGTTCTG — lower, 8.19 upbm affinity estimate (log intensity, higher = more binding, comparable within an allelic series)
- ATAAATCC — the same, 12.3 upbm affinity estimate (log intensity, higher = more binding, comparable within an allelic series)
- GGCATTAC — lower, 10.5 upbm affinity estimate (log intensity, higher = more binding, comparable within an allelic series)
